# Compound activity: PubChem, several laboratories
# Hits are enriched below; roughly 3.9% of the tested compounds scored in any of these assays.
# SARS 3CLpro inh: SARS-CoV 3CLpro protease inhibition. recombinant SARS-CoV 3CLpro, quenched FRET peptide cleavage. inhibition, % at 6 µM. actives 0.14% (n = 290,000); in the data active = inhibition above about 12%
# BoNT-A LC inh2: BoNT A light chain protease inhibition | actives 0.17% (n = 360,000) | inhibition, % at 10 µM | multiplex microsphere protease substrate cleavage, flow cytometry
# BoNT-F LC inh: BoNT F light chain protease inhibition; inhibition, % at 10 µM; AID 588497; actives 0.22% (n = 360,000); Multiplex microsphere protease cleavage assay, flow cytometry; in the data active = inhibition above about 35%, passing the limit was not always enough
# Bead autofluor: flagged as autofluorescent in microsphere protease counterscreen. fluorescence intensity (test concentration not listed). AID 624483. actives 3.1% (n = 360,000). compound autofluorescence counterscreen, microsphere flow cytometry; hits give high values; in the data active = fluorescence intensity above about 16000
# CCHF vOTU inh-1: CCHFV vOTU protease inhibition | inhibition, % at 11.5 µM | Pep-AMC fluorescence | AID 651958 | actives 0.55% (n = 370,000); in the data active = inhibition above about 30%
# Anthrax LF inh2: blocks Bacillus anthracis lethal factor protease | multiplex microsphere protease cleavage assay, LF | inhibition, % at 10 µM | actives 0.12% (n = 360,000)
# BoNTA LC inh 2: blocks botulinum neurotoxin A light chain protease | shares compounds with BoNT-A LC inh2 | multiplex microsphere protease cleavage assay, flow cytometry | inhibition, % at 10 µM | actives 10% (n = 150) | AID 602325; in the data active = inhibition above about 24%
# Anthrax LF CP2: Bacillus anthracis lethal factor protease inhibition. shares compounds with BoNT-A LC inh2. multiplex microsphere protease cleavage assay. inhibition, % at 10 µM. actives 7% (n = 150). AID 602327; in the data active = inhibition above about 25%
# BoNTF LC inh 2: BoNT/F light chain protease inhibition; shares compounds with BoNT-A LC inh2; inhibition, % at 10 µM; multiplex microsphere protease cleavage assay, flow cytometry; actives 7% (n = 150); in the data active = inhibition above about 25%
# CCHF vOTU inh-2: confirmation of CCHF virus vOTU protease inhibitors; shares compounds with CCHF vOTU inh-1; inhibition, % at 11.5 µM; Recombinant CCHFV vOTU, Pep-AMC fluorescence; AID 686976; actives 17% (n = 1,900); in the data active = inhibition above about 30%
# A number is an active result; . = inactive; ? = inconclusive; / = not tested or not shown. Rule as the data show it, unless noted: active = inhibition above about 30%; inconclusive = no clear call, values can overlap the other calls; inactive = below that.
SMILES,SARS 3CLpro inh,BoNT-A LC inh2,BoNT-F LC inh,Bead autofluor,CCHF vOTU inh-1,Anthrax LF inh2,CCHF vOTU inh-2,others
COc1ccc(-n2c(COc3ccc(Cl)cc3)nnc2SCC(=O)c2ccc(-c3ccccc3)cc2)cc1,/,/,/,/,.,/,/,
O=c1oc2ccccc2cc1-c1csc(Cc2nc(-c3ccc(Cl)cc3)cs2)n1,.,.,.,.,.,.,/,
Cc1ccc(NC(=O)C2CCCN2S(=O)(=O)c2cccnc2)cc1C (stereo unspecified),/,/,/,/,.,/,/,
O=c1[nH]c(=O)n(-c2ccc(F)cc2)c(O)c1/C=C1\C=Nc2ccccc21,.,.,.,.,.,.,/,
COC(=O)c1ccccc1NC1=C/C(=N\S(=O)(=O)c2ccc(C(=O)O)cc2)c2ccccc2C1=O,.,.,.,.,/,.,/,
Cc1ccccc1CN1CCCCC(NC(=O)c2ccccc2F)C1=O (stereo unspecified),/,/,/,/,.,/,/,
Cc1ccc(C(=O)NCc2ccc3c(c2)OCO3)cc1S(=O)(=O)N1CCOCC1,.,.,.,.,.,.,/,
NS(=O)(=O)c1ccc(N=Nc2ccc(=O)[nH]c2O)cc1,.,.,.,.,32,.,.,
COc1cc(N(C)C)ccc1C=c1c2ccccc2n2c1cc(-c1ccccc1)[n+]2C,/,56,.,.,34,.,.,BoNTA LC inh 2=30;Anthrax LF CP2=.;BoNTF LC inh 2=.
OC(c1ccc(Cl)c(Cl)c1)c1ncc(-c2ccc(C(F)(F)F)cc2)[nH]1 (stereo unspecified),/,.,.,.,35,.,.,
O=C(OCCN=C1NS(=O)(=O)c2ccccc21)c1ccncc1,.,.,.,.,.,.,/,
CCCCn1c(N)c(N(CCC(C)C)C(=O)CC2CCCCC2)c(=O)[nH]c1=O,/,.,.,?,.,.,/,
CCN(CC)C(=O)CC[C@H]1CC[C@]2(CCCN(Cc3ccccc3)C2)O1,/,/,/,/,.,/,/,
CCCCCCCCN1C(=O)[C@@H](CC(=O)NCc2cccs2)C[C@@]2(C(=O)OC)C1=C[C@H](C(C)C)O[C@@H]2C1CC1,/,/,/,/,39,/,.,
CCN1CCN(c2ccc(S(=O)(=O)N3CCOCC3)cc2NC(=O)c2ccc(C(F)(F)F)cc2)CC1,/,.,.,.,34.5,.,.,
CC(COc1ccc(C#N)c(F)c1)CN1CCC(C(O)(c2ccccc2)c2ccccc2)CC1 (stereo unspecified),/,/,/,/,.,/,/,
CC(C)NC(=O)N(C)C[C@@H]1OCCCC[C@@H](C)Oc2ccc(NC(=O)Nc3ccc(F)cc3)cc2C(=O)N([C@H](C)CO)C[C@@H]1C,/,.,.,.,32,.,.,
CCOc1cccc(N2C(=O)CC(=O)NC2=O)c1,.,.,.,.,.,.,/,
Cc1ccc(S(=O)(=O)NN=C(c2ccccc2)c2cccs2)cc1,/,.,.,.,32,.,.,
CCCCCCCCN1C(=O)[C@@H](CC(=O)N2CCOCC2)C[C@@]2(C(=O)OC)C1=C[C@H](C(C)(C)C)O[C@@H]2C,/,/,/,/,30.8,/,.,
CCN1CCN(C2=C(NS(=O)(=O)c3ccc(Br)cc3)C(=O)c3ccccc3C2=O)CC1,.,.,.,.,78,.,.,
C=CC[C@]1(c2ccccc2)C(=O)N2C[C@H]3CON(C)[C@H]3C[C@H]2c2ccccc21,/,/,/,/,.,/,/,
O=C(c1ccccc1)c1coc2c1C(=O)c1ccccc1C2=O,.,.,.,.,33.5,.,58.7,
O=C(CSc1nnnn1C1CC1)N1CCN(c2ccccc2F)CC1,/,.,.,.,33.0,.,.,
COC(=O)[C@]12C[C@H](CC(=O)NCC3CCCCC3)C(=O)N(CCc3ccc(OC)c(OC)c3)C1=C[C@H](C(C)(C)C)O[C@@H]2C,/,/,/,/,31.1,/,.,
SMILES,SARS 3CLpro inh,BoNT-A LC inh2,BoNT-F LC inh,Bead autofluor,CCHF vOTU inh-1,Anthrax LF inh2,CCHF vOTU inh-2,others
Cc1cccc(-c2cccc3c4c([nH]c23)[C@@H]2C[C@H](N(C)C(=O)Nc3ccccc3)[C@H]([C@H](C)O)C(=O)N2CC4)c1,/,/,/,/,.,/,/,
O=C(COC(=O)c1ncc(Cl)c(Cl)c1Cl)NC1CCCCCC1,/,.,.,.,41,.,.,
O=c1[nH]c(CN2CCN(S(=O)(=O)/C=C/c3ccccc3)CC2)nc2ccccc12,.,.,.,.,.,.,/,
CCc1noc(C)c1C(=O)N(C)CC(=O)Nc1ccccc1C(F)(F)F,/,/,/,/,36,/,.,
Cc1cc(/C=N/n2cnnc2)c(C)n1-c1ccc(OCc2ccccc2F)cc1,.,.,.,.,.,.,/,
C#CCNC(=O)C[C@H]1C[C@@]2(C(=O)OC)C(=C[C@H](C(C)(C)C)O[C@@H]2C)N(Cc2cccc3ccccc23)C1=O,/,/,/,/,.,/,/,
